Test results from PubChem BioAssay (NCATS).
Records with an inconclusive call do not appear. Activity calls are given as the source filed them. Calls come from the whole dose curve; as a rule, active = well fitted cell-killing curve with a large enough effect; inconclusive = small, poorly fitted or top-dose-only effect; inactive = flat fitted curve, though single readings scatter. Peptide text beside a SMILES is read from it.

Experiment: Cell Viability - LYMP2-020 (AID 986); note: nearly all actives have a fitted effect of over 55% in size;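 for activity change, negative = viability loss: plate controls were DMSO only for no effect and tetraoctylammonium bromide at 92 µM for full effect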
Conditions: series mostly up to 92.2 µM; activity change, negative = viability loss: at the top concentration
Source text: NIH Chemical Genomics Center [NCGC]
NIH Molecular Libraries Screening Centers Network [MLSCN]
National Institutes of Environmental Health Sciences [NIEHS]
National Toxicology Program [NTP]
We have developed a 1536-well cell-based assay for quantitative high throughput screening (qHTS) against a number of cell lines to determine in vitro cytotoxicity of small molecules. This particular assay uses a human lymphoblastoid cell line (LYMP2-020) purchased from Coriell Institute for Medical Research.
NCGC Assay Protocol Summary:
The CellTiter-Glo luminescent cell viability assay (Promega) is a homogeneous method to measure the number of viable cells in culture. The end point readout of this assay is based on quantitation of intracellular ATP, an indicator of metabolic activity, using the luciferase reaction. Luciferase catalyzes the oxidation of beetle Luciferin to oxyluciferin and light in the presence of ATP. The luminescent signal is proportional to amount of ATP present.
Using the CellTiter-Glo luminescent cell viability assay, the amount of cellular ATP was measured in the lymphoblastoid cell line with complete culture medium following compound treatment for 24 hours. The assay was performed in opaque white Kalypsys 1536-well plates. In the screen, tetraoctylammonium bromide was used as positive control. Library compounds were measured for their ability to cause acute toxicity in the cell line, as reflected by a decrease in intracellular ATP levels, in a concentration-dependent manner. […] AC50 values were determined from concentration-response data modeled with the standard Hill equation.
qHTS protocol for CellTiter Glo lymphoblastoid cellular assay
[Step] [Parameter] [Value] [Description]
1. Reagent; 5 uL; 2500 lymphoblastoid cells/well
2. Time; 5 hr; 37 C incubation
4. Controls; 23 nL; Tetraoctylammonium bromide 6.4pM to 92 uM
5. Time; 24 hr; 37 C incubation
6. Reagent; 5 uL; CellTiter Glo reagent
7. Time; 30 min; Room Temperature
8. Detection; Luminescence; Viewlux plate reader
Keywords: cell viability, cytotoxicity, lymphoblastoid cell line, luminescence, NTPHTS, NTPHTS_NCGC, NIEHS, DSSTox, MLSMR, MLSCN, NIH Roadmap, qHTS, NCGC
Potency is the fitted concentration of half-maximal effect.

Compound | Potency | activity change, negative = viability loss
CN(C)c1ccc2nc3ccc(=[N+](C)C)cc-3sc2c1 | 7.94 µM (active) | –
COC(=O)[C@H](Cc1ccccc1)NC(=O)[C@@H](N)CC(=O)O (H-Asp-Phe-OMe) | – | 12.2% (inactive)
CS(=O)(=O)OCCCCOS(C)(=O)=O | inactive | –
c1ccc2[nH]c(-c3cscn3)nc2c1 | – | -18.6% (inactive)
Cc1ccc(C)c(OCCCC(C)(C)C(=O)O)c1 | – | -2.62% (inactive)
CCCc1cc(=O)[nH]c(=S)[nH]1 | – | 0.64% (inactive)
CCc1nc(N)nc(N)c1-c1ccc(Cl)cc1 | – | -23.5% (inactive)
CCCCC(CC)COC(=O)C(C#N)=C(c1ccccc1)c1ccccc1 (configuration not stated) | – | -19.4% (inactive)
COc1c2occc2cc2ccc(=O)oc12 | – | -1.32% (inactive)
Nc1ccc(S(N)(=O)=O)cc1 | – | 6.45% (inactive)
CC(=O)Nc1ccc(O)cc1 | – | 0.444% (inactive)
NS(=O)(=O)c1cc(C(=O)O)c(NCc2ccco2)cc1Cl | – | -3.96% (inactive)
